Laboratory results from PMC5515408, “Sequence-specific DNA binding by MYC/MAX to low-affinity non-E-box motifs”.
Over roughly 4,500 sequences, “log2 normalized fluorescence” has its median near -0.34; the highest 2% begin near 3.3. The full list was thinned out, with the highest values kept by preference.

molecular target: MAX:MAX (p21) (human, UniProt P61244-2 1-151); experiment: protein-binding microarray (anti-MAX antibody); PBM: 15 mM Tris-HCl pH 7.5, 100 mM KCl, 0.075% NP40, 7.5 mM beta-mercaptoethanol, 375 ng/ul BSA, 8 ng/ul poly(dA-dT):(dA-dT), 550 ng complex, 60 min, room tempe; high values mean tight binding; conditions: protein: recombinant; tags: 6xHis; chain copies: 2; label: 3' end of printed strand (linker) attached to glass slide; dsDNA, one strand shown
Sequence (P61244 other isoform, or with tags, fused parts or gaps): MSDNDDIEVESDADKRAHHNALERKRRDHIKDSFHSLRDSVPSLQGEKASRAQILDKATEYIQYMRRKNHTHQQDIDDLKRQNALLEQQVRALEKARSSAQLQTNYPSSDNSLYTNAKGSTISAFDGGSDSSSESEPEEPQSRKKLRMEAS
Method in brief: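 Binding is reported as log2 normalized fluorescence. Recombinant His-tagged human MYC:MAX or MAX:MAX dimers expressed in E. coli (550 ng) were incubated with a custom Agilent glass array for 60 min at room temperature in Tris-KCl buffer, pH 7.5, containing NP40, BSA and poly(dA-dT) competitor. The array carried ~5000 unique 12-nt sequences, each spotted in triplicate and made double-stranded by primer extension, and bound protein was detected with anti-MAX and secondary antibodies and scanned at 543 nm.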

Sequence	binding signal
CCGGCTGACCCAGTGTATTAATAGCTAAGATTACTATATCGACG	-0.0826 log2 normalized fluorescence
CCGGCTGAGACACGGTATTAATAGCTAAGATTACTATATCGACG	0.481 log2 normalized fluorescence
CCGGCTGAACGCTGGTATTAATAGCTAAGATTACTATATCGACG	0.233 log2 normalized fluorescence
CCGGCAGACACGTGGTCTTAATAGCTAAGATTACTATATCGACG	3.43 log2 normalized fluorescence
CCGGCTGATGCCGCGTATTAATAGCTAAGATTACTATATCGACG	0.00246 log2 normalized fluorescence
CCGGCTGAACCGGCGTATTAATAGCTAAGATTACTATATCGACG	-0.299 log2 normalized fluorescence
CCGGCTGACGGCCCGTATTAATAGCTAAGATTACTATATCGACG	-0.704 log2 normalized fluorescence
CCGGCTTACACGTGGAATTAATAGCTAAGATTACTATATCGACG	3.37 log2 normalized fluorescence
CCGGCTTACACGTGGTATTAATAGCTAAGATTACTATATCGACG	3.3 log2 normalized fluorescence
CCGGCTGAACCCTGGTATTAATAGCTAAGATTACTATATCGACG	-0.595 log2 normalized fluorescence
CCGGCTAGCACGTGTTTTTAATAGCTAAGATTACTATATCGACG	3.52 log2 normalized fluorescence
CCGGCTGACACGTGGAGTTAATAGCTAAGATTACTATATCGACG	2.99 log2 normalized fluorescence
CCGGCTCCCACCTGGTATTAATAGCTAAGATTACTATATCGACG	2.61 log2 normalized fluorescence
CCGGCGAGCACGTGGTATTAATAGCTAAGATTACTATATCGACG	3 log2 normalized fluorescence
CCGGCTGATTCACGGTATTAATAGCTAAGATTACTATATCGACG	0.000807 log2 normalized fluorescence
CCGGCCGACACGGCGTATTAATAGCTAAGATTACTATATCGACG	0.94 log2 normalized fluorescence
CCGGCACCCACGTGGTATTAATAGCTAAGATTACTATATCGACG	3.35 log2 normalized fluorescence
CCGGCTCACACGTGGTATTAATAGCTAAGATTACTATATCGACG	3.33 log2 normalized fluorescence
CCGGCTGACGCCGTGTATTAATAGCTAAGATTACTATATCGACG	0.693 log2 normalized fluorescence
CCGGCTGAAGGCAAGTATTAATAGCTAAGATTACTATATCGACG	-0.39 log2 normalized fluorescence
CCGGCTGACCCAACGTATTAATAGCTAAGATTACTATATCGACG	-0.297 log2 normalized fluorescence
CCGGCTGACACGTGTAGTTAATAGCTAAGATTACTATATCGACG	3.17 log2 normalized fluorescence

Sequence	binding signal
CCGGCTGACACGTGGACTTAATAGCTAAGATTACTATATCGACG	3.07 log2 normalized fluorescence
CCGGCTGAACGTTGGTATTAATAGCTAAGATTACTATATCGACG	0.152 log2 normalized fluorescence
CCGGCTGACTCACTGTATTAATAGCTAAGATTACTATATCGACG	-0.209 log2 normalized fluorescence
CCGGCCGACACGCGGTATTAATAGCTAAGATTACTATATCGACG	2.86 log2 normalized fluorescence
CCGGCTGACATCCCGTATTAATAGCTAAGATTACTATATCGACG	0.192 log2 normalized fluorescence
CCGGCTGAATGGGCGTATTAATAGCTAAGATTACTATATCGACG	0.274 log2 normalized fluorescence
CCGGCGTACACGTGGTATTAATAGCTAAGATTACTATATCGACG	3.3 log2 normalized fluorescence
CCGGCCGTCACGTGGTATTAATAGCTAAGATTACTATATCGACG	3.18 log2 normalized fluorescence
CCGGCCGGCACGTGGTGTTAATAGCTAAGATTACTATATCGACG	3.21 log2 normalized fluorescence
CCGGCTGACACGTAGAGTTAATAGCTAAGATTACTATATCGACG	0.996 log2 normalized fluorescence
CCGGCTGATTGGATGTATTAATAGCTAAGATTACTATATCGACG	-0.659 log2 normalized fluorescence
CCGGCTGACACGTGCGCTTAATAGCTAAGATTACTATATCGACG	3.16 log2 normalized fluorescence
CCGGCTTATACGTGATATTAATAGCTAAGATTACTATATCGACG	0.467 log2 normalized fluorescence
CCGGCTGGCACCTGGTATTAATAGCTAAGATTACTATATCGACG	1.88 log2 normalized fluorescence
CCGGCTGAGTCACTGTATTAATAGCTAAGATTACTATATCGACG	-0.498 log2 normalized fluorescence
CCGGCTGATAGTGGGTATTAATAGCTAAGATTACTATATCGACG	-0.372 log2 normalized fluorescence
CCGGCTTACACGTGGGATTAATAGCTAAGATTACTATATCGACG	3.12 log2 normalized fluorescence
CCGGCGGACACGTGTGATTAATAGCTAAGATTACTATATCGACG	3.15 log2 normalized fluorescence
CCGGCCTACACGTGGTATTAATAGCTAAGATTACTATATCGACG	3.31 log2 normalized fluorescence
CCGGCTGCCACGTGATATTAATAGCTAAGATTACTATATCGACG	3.13 log2 normalized fluorescence
CCGGCTGACACGCCATATTAATAGCTAAGATTACTATATCGACG	2.41 log2 normalized fluorescence
CCGGCATAGTATACAATTTAATAGCTAAGATTACTATATCGACG	0.0214 log2 normalized fluorescence

Sequence	binding signal
CCGGCCCCCACGTGGTATTAATAGCTAAGATTACTATATCGACG	3.4 log2 normalized fluorescence
CCGGCTGAGCAGGAGTATTAATAGCTAAGATTACTATATCGACG	-0.201 log2 normalized fluorescence
CCGGCCACCACGTGGTATTAATAGCTAAGATTACTATATCGACG	3.24 log2 normalized fluorescence
CCGGCAAACACGTTGTATTAATAGCTAAGATTACTATATCGACG	3.31 log2 normalized fluorescence
CCGGCTCACACCTCGTATTAATAGCTAAGATTACTATATCGACG	2.28 log2 normalized fluorescence
CCGGCTCCGACGTGGTATTAATAGCTAAGATTACTATATCGACG	2.2 log2 normalized fluorescence
CCGGCTGACACAGGGTATTAATAGCTAAGATTACTATATCGACG	0.747 log2 normalized fluorescence
CCGGCCGGCACGTGGTATTAATAGCTAAGATTACTATATCGACG	3.27 log2 normalized fluorescence
CCGGCTGACGGACGGTATTAATAGCTAAGATTACTATATCGACG	-0.374 log2 normalized fluorescence
CCGGCTGAACTACCGTATTAATAGCTAAGATTACTATATCGACG	-0.334 log2 normalized fluorescence
CCGGCTGATTCAAGGTATTAATAGCTAAGATTACTATATCGACG	-0.736 log2 normalized fluorescence
CCGGCTGATCACGTGTATTAATAGCTAAGATTACTATATCGACG	3.48 log2 normalized fluorescence
CCGGCCGACACGTCGTATTAATAGCTAAGATTACTATATCGACG	2.07 log2 normalized fluorescence
CCGGCGTACACGTGGTCTTAATAGCTAAGATTACTATATCGACG	3.35 log2 normalized fluorescence
CCGGCTGAGACACTGTATTAATAGCTAAGATTACTATATCGACG	-0.484 log2 normalized fluorescence
CCGGCTGAAGAGTGGTATTAATAGCTAAGATTACTATATCGACG	0.0783 log2 normalized fluorescence
CCGGCTGACACGTGCACTTAATAGCTAAGATTACTATATCGACG	3.13 log2 normalized fluorescence
CCGGCAGACACGTGATATTAATAGCTAAGATTACTATATCGACG	3.29 log2 normalized fluorescence
CCGGCTGACCATCTGTATTAATAGCTAAGATTACTATATCGACG	1.1 log2 normalized fluorescence
CCGGCTGACACGTTGTCTTAATAGCTAAGATTACTATATCGACG	3.12 log2 normalized fluorescence
CCGGCTGAGAGCGCGTATTAATAGCTAAGATTACTATATCGACG	-0.456 log2 normalized fluorescence
CCGGCGCACACGTGCTATTAATAGCTAAGATTACTATATCGACG	3.04 log2 normalized fluorescence

Sequence	binding signal
CCGGCCGCCACGTGGTCTTAATAGCTAAGATTACTATATCGACG	3.44 log2 normalized fluorescence
CCGGCTGACACGTGTTTTTAATAGCTAAGATTACTATATCGACG	3.34 log2 normalized fluorescence
CCGGCTGTCACGTGGAATTAATAGCTAAGATTACTATATCGACG	3.19 log2 normalized fluorescence
CCGGCAAGCACGTGGTATTAATAGCTAAGATTACTATATCGACG	3.27 log2 normalized fluorescence
CCGGCTGAGGCGTCGTATTAATAGCTAAGATTACTATATCGACG	-0.641 log2 normalized fluorescence
CCGGCTGATGCAGCGTATTAATAGCTAAGATTACTATATCGACG	-0.0989 log2 normalized fluorescence
CCGGCTCACACGTGTTATTAATAGCTAAGATTACTATATCGACG	3.29 log2 normalized fluorescence
CCGGCAGACACTTAGTATTAATAGCTAAGATTACTATATCGACG	0.466 log2 normalized fluorescence
CCGGCTAACACGCGGTCTTAATAGCTAAGATTACTATATCGACG	3.15 log2 normalized fluorescence
CCGGCTGACAGAACGTATTAATAGCTAAGATTACTATATCGACG	-0.288 log2 normalized fluorescence
CCGGCTGGCACCTGGTTTTAATAGCTAAGATTACTATATCGACG	1.82 log2 normalized fluorescence
CCGGCTGACACCGTGTATTAATAGCTAAGATTACTATATCGACG	1.72 log2 normalized fluorescence
CCGGCTGAAGCGGTGTATTAATAGCTAAGATTACTATATCGACG	-0.554 log2 normalized fluorescence
CCGGCTGACACGTGCGTTTAATAGCTAAGATTACTATATCGACG	3.25 log2 normalized fluorescence
CCGGCCGACACCTGTTATTAATAGCTAAGATTACTATATCGACG	2.63 log2 normalized fluorescence
CCGGCTGAGGCCATGTATTAATAGCTAAGATTACTATATCGACG	0.0723 log2 normalized fluorescence
CCGGCTGACACGTGACCTTAATAGCTAAGATTACTATATCGACG	3.18 log2 normalized fluorescence
CCGGCTGATGGGTAGTATTAATAGCTAAGATTACTATATCGACG	-0.121 log2 normalized fluorescence
CCGGCTAACACGTGCTTTTAATAGCTAAGATTACTATATCGACG	3.33 log2 normalized fluorescence
CCGGCTTAATCGTGGTATTAATAGCTAAGATTACTATATCGACG	1.43 log2 normalized fluorescence
CCGGCTGACATACAGTATTAATAGCTAAGATTACTATATCGACG	0.345 log2 normalized fluorescence
CCGGCTGAGTGGCTGTATTAATAGCTAAGATTACTATATCGACG	0.1 log2 normalized fluorescence

Sequence	binding signal
CCGGCTGAAAAACCGTATTAATAGCTAAGATTACTATATCGACG	-0.672 log2 normalized fluorescence
CCGGCTGACACGAGGTATTAATAGCTAAGATTACTATATCGACG	3.08 log2 normalized fluorescence
CCGGCCGACACGTGGAATTAATAGCTAAGATTACTATATCGACG	3.32 log2 normalized fluorescence
CCGGCTGACATGTGGCCTTAATAGCTAAGATTACTATATCGACG	2.99 log2 normalized fluorescence
CCGGCCGCCACGTAGTATTAATAGCTAAGATTACTATATCGACG	1.58 log2 normalized fluorescence
CCGGCTGACACGTGCTATTAATAGCTAAGATTACTATATCGACG	3.17 log2 normalized fluorescence
CCGGCTGCCACGTGGTGTTAATAGCTAAGATTACTATATCGACG	3.07 log2 normalized fluorescence
CCGGCCCTCACGTGGTATTAATAGCTAAGATTACTATATCGACG	3.26 log2 normalized fluorescence
CCGGCTACTATGCCATGTTAATAGCTAAGATTACTATATCGACG	0.457 log2 normalized fluorescence
CCGGCTTTCACTTGGTATTAATAGCTAAGATTACTATATCGACG	-0.636 log2 normalized fluorescence
CCGGCTGAGACTCCGTATTAATAGCTAAGATTACTATATCGACG	-0.692 log2 normalized fluorescence
CCGGCTGATGTCCAGTATTAATAGCTAAGATTACTATATCGACG	-0.249 log2 normalized fluorescence
CCGGCTGACTGTACGTATTAATAGCTAAGATTACTATATCGACG	-0.112 log2 normalized fluorescence
CCGGCTGACATGAGGTATTAATAGCTAAGATTACTATATCGACG	2.52 log2 normalized fluorescence
CCGGCTGATGCTGAGTATTAATAGCTAAGATTACTATATCGACG	0.00915 log2 normalized fluorescence
CCGGCCTGCACGTGGTATTAATAGCTAAGATTACTATATCGACG	3.26 log2 normalized fluorescence
CCGGCTGACACGTTGGATTAATAGCTAAGATTACTATATCGACG	3.03 log2 normalized fluorescence
CCGGCTGAACAATCGTATTAATAGCTAAGATTACTATATCGACG	-0.744 log2 normalized fluorescence
